Results filed as inconclusive are left out. Values without a mark were called inactive. Active and inactive are the calls of the source. Calls come from the whole dose curve; as a rule, active = well fitted cell-killing curve with a large enough effect; inconclusive = small, poorly fitted or top-dose-only effect; inactive = no such curve, though single readings can be large or run the other way.
Experiment: qHTS of pediatric cancer cell lines to identify multiple opportunities for drug repurposing: Primary screen for MG 63 (6-TG R) cells (AID 1347105); note: nearly all actives have a fitted effect of over 50% in size
Settings: MG 63 (6-TG R) viability, CellTiter-Glo, 48 h; series mostly up to 46 µM; activity change, negative = cytotoxic: at the top concentration
From the text: Drug repurposing or repositioning has been offered as a strategy for drug development in oncology programs. This approach has special potential for childhood cancers and other rare or orphan diseases, where the expected return on new drug development has been a disincentive to pharmaceuticals. […] In this project we exploit the poly-pharmacology of drugs to discover new indications via phenotypic screening of a panel of 19 well-characterized cell lines derived from solid tumors seen in children and adolescents. The goal is to identify approved drugs with previously unrecognized anticancer properties that has the potential to reveal new mechanisms and biological processes involved in carcinogenesis or drug resistance. We employed a titration-based paradigm (quantitative high-throughput screening or qHTS), where all compounds were tested at multiple concentrations for their effect on cell viability. Concentration-response curves (CRCs) were derived directly from the primary screen, and both potency and efficacy values were used to identify compounds with robust bioactivity profiles. We screened the NIH Chemical Genomics Center (NCGC) Pharmaceutical Collection (NPC) and Mechanism Interrogation Plate (MIPE) small molecule collections of approved and investigational compounds against these cell lines; and measured metabolically active cells after 48 hours of compound treatment as a proxy for cell viability. […] Assay Submitter: Nathalia J. Martinez, National Center for Advancing Translational Sciences, National Institutes of Health, Rockville, MD, USA; email: natalia.martinez@nih.gov Shen, M et al. Quantitative high-throughput phenotypic screening of pediatric cancer cell lines identifies multiple opportunities for drug repurposing. Oncotarget 2017 Dec 19;9(4):4758-4772. PMID 29435139.
The cells were obtained from University of North Carolina (UNC), Pediatric Preclinical Testing Program (PPT), and Coriell Institute (CI). qHTS cell viability assay: Cells were assayed in growth media at a density of 500-1,000 cells/well. Five microliters of cells were dispensed into 1,536-well, white, solid-bottom, TC-treated plates (Greiner Bio One) using a multidrop dispenser and incubated at 37 degrees C, 5% CO2, under a humidified atmosphere for 5 hours. Twenty-three nanoliters of compounds and controls (neutral control DMSO or positive control bortezomib at final concentration of 2.3 µM) were subsequently transferred by Kalypsys pintool. For primary screens, the MIPE collection was tested at 11-point dilutions (final concentrations range from 0.78 nM to 46 µM) and the NPC collection at 8-point dilutions (final concentrations range from 0.59 nM to 46 µM). Compounds tested in follow-up screens were assayed at 11-point dilutions. Cells were incubated for 48 hours, followed by addition of 3 µL of CellTiter-Glo (Promega). After a 15 min incubation at room temperature, samples were analyzed for luminescence intensity using a ViewLux High-throughput CCD imager equipped with clear filters.
% is set by controls: 0 for no effect and ±100 for the full control effect; potency is the fitted concentration of half-maximal effect.

Structure (SMILES)	activity change, negative = cytotoxic	Potency
CCN(CC)CCOc1ccc2c(c1)C(=O)c1cc(OCCN(CC)CC)ccc1-2	-6.84%	
Cc1ncc(CO)c(C=O)c1O	-8.99%	
CCC(Cc1c(I)cc(I)c(N)c1I)C(=O)O (stereo not given)	-18.8%	
CC(=O)N[C@@H](CCC(=O)O)C(=O)O	0.28%	
Cc1cc(CC(=O)O)c(C)n1-c1ccc(Cl)cc1	-11%	
CN1CCc2cccc3c2[C@H]1Cc1ccc(O)c(O)c1-3	14.4%	
CCCCCCCCCCCCSCCOCCO	-0.376%	
CCCCCCCCOc1ccc(C(=O)c2ccccc2)c(O)c1	12.5%	
COc1ccc(S(=O)(=O)N2c3ccc(Cl)cc3[C@@](O)(c3ccccc3Cl)[C@H]2C(=O)N2CCC[C@@H]2C(N)=O)cc1OC	-23.2%	
COC(=O)C(c1ccccc1Cl)N1CCc2sccc2C1 (stereo not given)	-5.05%	
COc1ccc(/C=N/NC(=O)c2ccncc2)cc1OC	-3.61%	
CCOC(=O)c1ccc(N)cc1	-33.9%	
COc1cc(O)c(C(=O)c2ccccc2)cc1S(=O)(=O)O	8.95%	
Nc1ccc(S(=O)(=O)NCc2ccccc2)cc1	-0.429%	
CCc1cc(Cl)c(OC)c(C(=O)NC[C@@H]2CCCN2CC)c1O	-4.31%	
CCCCN=C(N)N=C(N)N	-11.5%	
O=[N+]([O-])c1cccc(S(=O)(=O)NCCNS(=O)(=O)c2cccc([N+](=O)[O-])c2)c1	-8.71%	
N[C@H](C(=O)O)[C@@H](O)c1ccc(O)c(O)c1	2.29%	
CC(C(=O)O)c1cccc(Oc2ccccc2)c1 (stereo not given)	-13.2%	
CCc1nn(CCCN2CCN(c3cccc(Cl)c3)CC2)c(=O)n1CCOc1ccccc1	-21.5%	

Structure (SMILES)	activity change, negative = cytotoxic	Potency
COc1cc([C@H]2Oc3cc([C@H]4Oc5cc(O)cc(O)c5C(=O)[C@@H]4O)ccc3O[C@@H]2CO)ccc1O	-13%	
CCOc1ccc(NC(C)=O)cc1	-26.9%	
Cc1ccc2c(Br)cc(Br)c(O)c2n1		13.3 µM (active)
NC1CCN(c2nc3c(cc2F)c(=O)c(C(=O)O)cn3-c2ccc(F)cc2F)C1 (stereo not given)	20.9%	
CN(C)C(=O)Nc1ccc(Cl)c(Cl)c1	-15.8%	
C[C@H]1O[C@@H](O[C@H]2CC[C@@]3(C)[C@H](CC[C@@H]4[C@@H]3C[C@@H](O)[C@]3(C)[C@@H](C5=CC(=O)OC5)CC[C@]43O)C2)C[C@H](O)[C@@H]1O[C@H]1C[C@H](O)[C@H](O[C@H]2C[C@H](O)[C@H](O[C@@H]3O[C@H](CO)[C@@H](O)[C@H](O)[C@H]3O)[C@@H](C)O2)[C@@H](C)O1		0.0841 µM (active)
O=C(O)CCc1nc2ccccc2[nH]1	-5.52%	
CN1CCN(C2=Nc3ccccc3Sc3ccc(Cl)cc32)CC1	-9.97%	
O=C(O)CCNC(=O)c1ccccc1	-2.9%	
CN1CCN(c2c(F)cc3c(=O)c(C(=O)O)cn4c3c2SCC4)CC1	41.4%	
CCN1CCN(C(=O)N[C@@H](C(=O)N[C@@H]2C(=O)N3C(C(=O)O)=C(CSc4nnnn4C)CS[C@H]23)c2ccc(O)cc2)C(=O)C1=O	-20.9%	
Nc1ccc(S(=O)(=O)Nc2cnc3ccccc3n2)cc1	-5.86%	
Cc1ccc(-c2ncc(Cl)cc2-c2ccc(S(C)(=O)=O)cc2)cn1	-4.58%	
CC(=O)Nc1ccc(S(=O)(=O)Nc2ccc([N+](=O)[O-])cc2)cc1	-22.7%	
N=C(N)N1CCc2ccccc2C1	-18.3% [at 4.84 µM]	
COc1cc(NS(=O)(=O)c2ccc(N)cc2)ncn1	-11.9%	
Nc1nc(N)c(-c2ccccc2)s1	-15.1%	
CCOc1ccccc1C(N)=O	-16.8%	
OC[C@H]1O[C@@H](Oc2ccc(O)cc2)[C@H](O)[C@@H](O)[C@@H]1O	-16.4%	
NS(=O)(=O)c1ccc(Cl)c(S(N)(=O)=O)c1	-15%	

Reference: PubChem BioAssay (NCATS)
